Source: PubChem BioAssay AID651640 (Broad Institute, 2012)
Among all 350,000 compounds or so, about 6,000 (1.7%) were called active. Roughly 5% stayed inconclusive and do not appear here. This is one part of a sample in which actives are shown more often than they occur. Cut-off read from the data, not from the text of the source: active = CPE inhibition above about 20% (passing the limit was not always enough); inconclusive = no clear call, values can overlap the other calls; tested in BHK-21 cells.

Experiment: protection of cells from dengue 2 killing – plate reader, single concentration, primary screen (AID 651640);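 note: 0% = median of neutral control wells and 100% = median of positive control wells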
Details: DENV2-infected cells, cytopathic effect rescue, at 9.99 µM, stronger effect = higher value

Row | SMILES | CPE inhibition
1 | CO[C@@H]1CN(C)C(=O)c2ccc(NC(=O)c3ccccn3)cc2OC[C@@H](C)N(C(=O)C2CCCCC2)C[C@H]1C | -2.92% (inactive)
2 | C[C@H]1CN([C@@H](C)CO)C(=O)Cc2cc(NC(=O)Cc3ccccc3)ccc2O[C@@H]1CN(C)Cc1ccc(Cl)c(Cl)c1 | 11.1% (inactive)
3 | C[C@H](CO)N1C[C@H](C)[C@H](CN(C)CC2CCCCC2)Oc2ccc(NC(=O)C3CCCCC3)cc2C1=O | 0.912% (inactive)
4 | COCCNC(=O)CSc1nc(N)c(NC(=O)c2ccco2)c(=O)[nH]1 | 96.9% (active)
5 | Cc1cc([N+](=O)[O-])nn1Cc1ccc(F)cc1 | -2.03% (inactive)
6 | CCCN1C(=O)c2[nH]nc(-c3ccccc3)c2C1c1ccccc1 (configuration not stated) | 1.19% (inactive)
7 | Cc1ccc(S(=O)(=O)Nc2ccc3c(c2)C(=O)N([C@@H](C)CO)C[C@@H](C)[C@H](CN(C)Cc2ccc4c(c2)OCO4)OCCCC[C@@H](C)O3)cc1 | -8.37% (inactive)
8 | COc1ccc(-c2ccc3c(c2)[C@H]2[C@H](CCN2S(=O)(=O)c2ccccc2F)[C@H](CO)N3)cc1 | -28.4% (inactive)
9 | COCC(=O)N(C)C[C@H]1Oc2ncc(-c3ccc(C)cc3)cc2C(=O)N([C@@H](C)CO)C[C@@H]1C | 14.3% (inactive)
10 | C[C@@H]1CN([C@@H](C)CO)C(=O)c2cc(NC(=O)Cc3ccccc3)ccc2O[C@@H]1CN(C)Cc1ccc(Oc2ccccc2)cc1 | -2.18% (inactive)
11 | CCC(=O)Nc1ccc2c(c1)OC[C@@H](C)N(Cc1cncnc1)C[C@H](C)[C@@H](OC)CN(C)C2=O | 0.095% (inactive)
12 | CO[C@@H]1CN(C)C(=O)c2ccc(NC(=O)C3CC3)cc2OC[C@@H](C)N(CC2CCOCC2)C[C@H]1C | 0.64% (inactive)
13 | CCCNC(=O)N1CC2(C1)[C@H](c1ccccc1)[C@@H](CO)N2C(=O)C1CC1 | 16.7% (inactive)
14 | CO[C@H]1CN(C)C(=O)c2ccc(NC(=O)c3cc(C)on3)cc2OC[C@@H](C)NC[C@@H]1C | -4.45% (inactive)
15 | O=C(Cc1ccccc1)N1C[C@@H]2[C@H](c3ccccc31)[C@@H](CO)N2C(=O)C1CC1 | -0.201% (inactive)
16 | C[C@H](NC(=O)N(C)C[C@@H]1OCc2ccccc2-c2ccccc2C(=O)N([C@H](C)CO)C[C@@H]1C)c1ccccc1 | 3.49% (inactive)
17 | Cc1ccccc1S(=O)(=O)N1[C@@H](c2cccc(Cl)c2)C(C(=O)O)=CC[C@H]1c1ccc(Cl)cc1 | 6.18% (inactive)
18 | C[C@@H]1CN([C@H](C)CO)C(=O)c2cc(C3=CCCC3)cnc2O[C@H]1CN(C)C | 0.588% (inactive)
19 | C/C=C/c1ccc([C@@H]2[C@H](CO)N(C(=O)c3cnccn3)C23CN(C(C)=O)C3)cc1 | 3.48% (inactive)
20 | C[C@H](CO)N1C[C@H](C)[C@@H](CN(C)S(=O)(=O)c2cccs2)OCCCC[C@H](C)Oc2ccc(NS(=O)(=O)c3ccccc3)cc2C1=O | -5.76% (inactive)
21 | C[C@@H]1CCCCO[C@H](CN(C)C(=O)Nc2cccc3ccccc23)[C@@H](C)CN([C@@H](C)CO)C(=O)c2cc(NC(=O)Nc3ccc(F)cc3)ccc2O1 | 32.7% (active)

Row | SMILES | CPE inhibition
22 | COc1ccc(NC(=O)N(C)C[C@H]2Oc3c(NC(=O)Nc4cccc5ccccc45)cccc3C(=O)N([C@@H](C)CO)C[C@H]2C)cc1 | 18.2% (inactive)
23 | COc1ccc(NC(=O)N(C)C[C@@H]2Oc3ccc(NC(=O)CCC(F)(F)F)cc3C(=O)N([C@@H](C)CO)C[C@H]2C)cc1 | -3.47% (inactive)
24 | CO[C@@H](CN(C)C(=O)c1cnccn1)[C@H](C)CN([C@H](C)CO)S(=O)(=O)c1ccc(C)cc1 | -0.652% (inactive)
25 | C[C@@H]1CN([C@H](C)CO)C(=O)c2cc(NC(=O)Nc3ccc4c(c3)OCO4)ccc2O[C@@H](C)CCCCO[C@@H]1CN(C)Cc1ccc2c(c1)OCO2 | -24.7% (inactive)
26 | CCOC(=O)C(Cc1ccccc1)NC(=O)CCC(=O)c1ccc(OC)cc1 (configuration not stated) | -0.51% (inactive)
27 | CCCNC(=O)c1cc2c(c(-c3cccc(-c4ccc(C#N)cc4)c3)n1)[C@@H](CCO)N(C(=O)CC)C2 | 4.99% (inactive)
28 | CCN(CC(=O)NCc1cccs1)C(=O)c1cccc(S(=O)(=O)Nc2ccccc2OC)c1 | 0.937% (inactive)
29 | Cc1noc(C)c1S(=O)(=O)Nc1ccc2c(c1)CC(=O)N([C@@H](C)CO)C[C@@H](C)[C@@H](CN(C)C(=O)Nc1ccc(C(F)(F)F)cc1)O2 | 46.5% (active)
30 | Cc1cccc(C(=O)O)c1[N+](=O)[O-] | 29.4% (active)
31 | C[C@@H](O)C#Cc1ccc([C@H]2[C@H](CO)N3CCCCN(C(=O)c4ccc(F)cc4)C[C@@H]23)cc1 | 22.8% (active)
32 | O=C(C[C@@H]1CC[C@H]2[C@@H](COC[C@H](O)CN2C(=O)Nc2ccc(Cl)cc2)O1)NCC1CC1 | 6.37% (inactive)
33 | CO[C@@H]1CN(C)C(=O)c2cc(NC(C)=O)ccc2OC[C@H](C)N(C(=O)Cc2ccccn2)C[C@@H]1C | -0.178% (inactive)
34 | C[C@@H]1CN([C@H](C)CO)C(=O)c2cc(NC(=O)C3CCCCC3)ccc2O[C@@H]1CN(C)CC1CCCCC1 | 22.8% (active)
35 | COc1ccc(N(C(=O)c2cccnc2)S(=O)(=O)c2ccc(OC)c(OC)c2)cc1 | 29.9% (active)
36 | CCC(=O)N1CCCCN2[C@H](CO)[C@@H](c3ccc(-c4cccnc4)cc3)[C@H]2C1 | -0.425% (inactive)
37 | Cc1ccccc1S(=O)(=O)N1[C@@H](C#N)[C@H](c2ccccc2)[C@@H]1CO | 8.15% (inactive)
38 | CC(C)NC(=O)NCC[C@H]1CC[C@@H](NS(=O)(=O)c2ccc(Oc3ccccc3)cc2)[C@@H](CO)O1 | -1.61% (inactive)
39 | COCC#Cc1ccc([C@@H]2[C@@H](CO)N3C(=O)CN(C(=O)C4CCCC4)C[C@@H]23)cc1 | -7.7% (inactive)
40 | CCCCN1C(=O)C(=O)N(CC(=O)Nc2cccc(C(C)=O)c2)C1=O | -4.58% (inactive)
41 | Nc1c(C(=O)c2cccs2)sc2nsc(SCCN3CCCCC3)c12 | 29.4% (active)
42 | COc1ccc(S(=O)(=O)N(C)C[C@H]2OCCCC[C@H](C)Oc3ccc(NS(=O)(=O)c4c(C)noc4C)cc3C(=O)N([C@@H](C)CO)C[C@@H]2C)cc1 | -3.17% (inactive)
